Several values for one entry are separate records, joined by “and”; a condition that tells them apart may be missing. Equal values may be shown once. Records with an inconclusive call do not appear. The source holds several records for some structures; these can differ, active in one and inactive in another. Activity calls are given as the source filed them. The call rests on the fitted dose curve; in most records, active means well fitted curve in the direction sought with a large enough effect; inconclusive means small, poorly fitted or top-dose-only effect, or another doubt; inactive means no such curve, though single readings can be large; an effect the other way counts as inactive or inconclusive.
Tests used:
[1] = target: Alpha-galactosidase (Coffea arabica) (UniProt Q42656); experiment: Counterscreen for Glucocerebrosidase Inhibitors: qHTS Assay for Coffee Bean alpha-Galactosidase at pH 4.5 (AID 957); further: series mostly up to about 77 µM
Sequence of Alpha-galactosidase (Coffea arabica) (Q42656 whole entry, looked up): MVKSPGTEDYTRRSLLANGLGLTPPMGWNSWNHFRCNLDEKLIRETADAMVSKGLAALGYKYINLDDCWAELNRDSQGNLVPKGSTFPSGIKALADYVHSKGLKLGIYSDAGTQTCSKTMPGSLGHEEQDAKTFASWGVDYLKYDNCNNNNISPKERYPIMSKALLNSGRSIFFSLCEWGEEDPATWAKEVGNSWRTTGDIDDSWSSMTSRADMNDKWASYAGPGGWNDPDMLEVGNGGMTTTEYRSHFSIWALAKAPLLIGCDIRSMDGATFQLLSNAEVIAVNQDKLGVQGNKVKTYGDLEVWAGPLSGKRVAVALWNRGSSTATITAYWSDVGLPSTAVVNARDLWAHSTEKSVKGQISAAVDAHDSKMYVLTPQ
Summary of the method: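 Fluorogenic read-out: 4-methylumbelliferone at Ex 365/Em 440 nm after NaOH/glycine stop (pH 10). Enzyme 2 nM, 4-MU-alpha-galactoside 80 uM, citrate buffer pH 4.5, 20 min RT; normalized to no-enzyme and enzyme controls.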

[2] = MultiTox-Fluor Cytotoxicity Assay - LYMP1-002 - Live Cells (AID 955);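 further: cells exposed to compound for 16 hours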; further: potency means the concentration at half of the fitted maximal effect
Summary of the method: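 LYMP1-002 lymphoblastoid cells; 2500 cells/well; 16 hr compound exposure, 37 C; MultiTox-Fluor reagent 60 min RT; live-cell fluorescence Ex/Em=405/510; qHTS concentration-response, Hill-equation AC50; tetraoctylammonium bromide positive control.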

[3] = MultiTox-Fluor Cytotoxicity Assay - LYMP1-003 - Live Cells (AID 962);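 further: cells exposed to compound for 16 hours at 37 °C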; further: potency means the concentration at half of the fitted maximal effect
Summary of the method: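 Readout: live-cell fluorescence (Ex/Em=405/510) from GF-AFC cleavage after 60 min MultiTox-Fluor reagent at room temperature. Lymphoblastoid LYMP1-003 cells, 16 hr compound treatment, 37 C. Concentration-response fitted to standard Hill equation for AC50.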

[4] = Cell Viability - LYMP1-003 - Assay at 24 hr (AID 963); further: potency means the concentration at half of the fitted maximal effect
Summary of the method: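 CellTiter-Glo luminescence (intracellular ATP) read after 24 hr, 37 C compound exposure of 2500 LYMP1-003 human lymphoblastoid cells/well in complete medium; qHTS concentration series; AC50 via standard Hill equation.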

[5] = Cell Viability - LYMP2-003 (AID 965);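 further: cells exposed to compounds for 24 h before reading; nearly all actives have a fitted effect of over 50% in size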; further: potency means the concentration at half of the fitted maximal effect
Summary of the method: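 qHTS, human lymphoblastoid line, 2500 cells/well, complete medium. 24 h drug, 37 C. ATP-based luminescent readout; Hill-fit AC50.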

[6] = Cell Viability - LYMP2-004 (AID 966); further: potency means the concentration at half of the fitted maximal effect; nearly all actives have a fitted effect of over 65% in size
Summary of the method: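 Luminescent ATP read-out (CellTiter-Glo, 30 min RT) after 24 hr compound exposure at 37 C; 2500 lymphoblastoid cells/well, complete medium. Decrease in ATP = cytotoxicity; AC50 from standard Hill model.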

[7] = Cell Viability - LYMP2-005 (AID 967); further: potency means the concentration at half of the fitted maximal effect
Summary of the method: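 Luciferase-based ATP quantitation served as the viability measure in human lymphoblastoid LYMP2-005 cells exposed to test compounds for 24 h at 37 C in complete culture medium. Potency (AC50) was obtained by fitting concentration-response curves with the Hill equation.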

[8] = Cell Viability - LYMP2-009 (AID 968); further: nearly all actives have a fitted effect of over 55% in size; further: potency means the concentration at half of the fitted maximal effect
[9] = Cell Viability - LYMP2-011 (AID 969); further: nearly all actives have a fitted effect of over 60% in size; further: potency means the concentration at half of the fitted maximal effect
Summary of the method: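 Luminescent ATP read-out (CellTiter-Glo, 30 min RT) after 24 hr compound exposure at 37 C in human lymphoblastoid cells, 2500 cells/well. Decreasing ATP indicates cytotoxicity; AC50 from standard Hill fit.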

[10] = Cell Viability - LYMP2-013 (AID 970); further: nearly all actives have a fitted effect of over 55% in size; further: potency means the concentration at half of the fitted maximal effect
Summary of the method: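 CellTiter-Glo luminescence (cellular ATP) read after 30 min at RT. Cells: human lymphoblastoid line, 2500/well, 24 hr compound exposure at 37 C. Tetraoctylammonium bromide positive control; AC50 via standard Hill fit of qHTS titrations.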

[11] = Cell Viability - LYMP2-015 (AID 971); further: nearly all actives have a fitted effect of over 55% in size; further: potency means the concentration at half of the fitted maximal effect
Summary of the method: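 qHTS cytotoxicity: 2500 cells/well, 5 hr 37 C, compound 24 hr 37 C, CellTiter-Glo 30 min RT, luminescence. Loss of ATP = toxicity; AC50 via standard Hill fit.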

[12] = Cell Viability - LYMP2-017 (AID 972); further: nearly all actives have a fitted effect of over 55% in size; further: potency means the concentration at half of the fitted maximal effect
Summary of the method: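 Luminescent ATP read-out (CellTiter-Glo, 30 min RT) reports viable cell number. Cells: human lymphoblastoid line, 2500 per well, 5 hr preincubation, 24 hr compound exposure at 37 C. AC50 is derived from qHTS concentration-response data using the standard Hill model.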

[13] = Cell Viability - LYMP2-019 (AID 973); further: nearly all actives have a fitted effect of over 55% in size; further: potency means the concentration at half of the fitted maximal effect
Summary of the method: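 qHTS, 1536-well; 2500 cells/well; 5 hr pre-incubation, 24 hr compound exposure, 37 C; CellTiter-Glo added, 30 min RT; luminescence read; AC50 via standard Hill equation.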

[14] = Cell Viability - LYMP2-021 (AID 974); further: potency means the concentration at half of the fitted maximal effect
Summary of the method: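 ATP luminescence (CellTiter-Glo, 30 min RT) after 24 h compound exposure at 37 C; 2500 human lymphoblastoid cells/well, 5 h settle beforehand. Cytotoxicity = concentration-dependent ATP drop, AC50 by Hill fit.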

[15] = Cell Viability - LYMP2-023 (AID 975); further: nearly all actives have a fitted effect of over 55% in size; further: potency means the concentration at half of the fitted maximal effect
Summary of the method: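 CellTiter-Glo luminescence after 30 min at room temperature; decrease in intracellular ATP reflects toxicity. Cells: human lymphoblastoid line, 2500/well, 24 hr compound exposure at 37 C. AC50 fitted to standard Hill equation from concentration-response.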

[16] = Cell Viability - LYMP2-025 (AID 976); further: potency means the concentration at half of the fitted maximal effect
Summary of the method: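 CellTiter-Glo luminescence (cellular ATP) after 24 h compound exposure at 37 C; LYMP2-025 human lymphoblastoid cells, 2500/well, complete medium. Tetraoctylammonium bromide positive control. AC50 by Hill equation fit of qHTS concentration-response.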

[17] = Cell Viability - LYMP2-002 (AID 977); further: potency means the concentration at half of the fitted maximal effect
Summary of the method: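 In this qHTS viability screen, 2500 human lymphoblastoid cells per well receive compound for 24 hr at 37 C, and luciferase-based ATP luminescence gives the viability signal. Tetraoctylammonium bromide serves as positive control.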

[18] = Cell Viability - LYMP2-006 (AID 978); further: nearly all actives have a fitted effect of over 60% in size; further: potency means the concentration at half of the fitted maximal effect
Summary of the method: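 In this cytotoxicity screen, the human lymphoblastoid line grew in complete medium with test compounds for 24 hr at 37 C. Cellular ATP served as the viability signal.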

[19] = MultiTox-Fluor Cytotoxicity Assay - LYMP1-002 - Dead Cells (AID 960); further: nearly all actives have a fitted effect of over 60% in size; further: potency means the concentration at half of the fitted maximal effect
Summary of the method: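 Readout: fluorescence at 485/520 from cell-impermeant bis-AAF-R110 cleaved by proteases leaking from damaged cells. LYMP1-002 lymphoblastoid line, 16 hr compound treatment at 37 C, concentration-response in qHTS format; Hill-equation AC50 values.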

[20] = Cell Viability - LYMP1-003 - Assay at 40 hr (AID 964); further: nearly all actives have a fitted effect of over 60% in size; further: potency means the concentration at half of the fitted maximal effect
Summary of the method: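 LYMP1-003 lymphoblastoid cells, 2500/well; 5 hr preincubation, 40 hr compound exposure, 37 C; CellTiter-Glo 30 min RT; luminescence; Hill-fit AC50. Positive control tetraoctylammonium bromide.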

Q: Which outcome [1] does the source give for `CN(C)CCOC(c1ccccc1)c1ccccc1` here?
A: inactive

Q: With `C[n+]1cc2c3c(ccc2c2ccc4cc5c(cc4c21)OCO5)OCO3` as the molecule, how does the outcome [1] read?
A: inactive

Q: For `O=c1[nH]c2ccccc2n1CCCN1CCN(C(c2ccccc2)c2ccccc2)CC1`, which outcome [1] is on record?
A: inactive

Q: For `N[C@@H](Cc1c[nH]c2ccc(O)cc12)C(=O)O`, which outcome [1] is on record?
A: inactive

Q: Which outcome [1] does the source give for `NC(N)=NCCC[C@H](N)C(=O)O` here?
A: inactive

Q: With `C[C@H](N)[C@H](O)c1ccc(O)c(O)c1` as the molecule, how does the outcome [1] read?
A: inactive

Q: With `COCC(=O)O[C@]1(CCN(C)CCCc2nc3ccccc3[nH]2)CCc2cc(F)ccc2[C@@H]1C(C)C` as the molecule, how does the outcome [1] read?
A: inactive

Q: Which Potency [2] does the source give for `CN(C)C(=S)SSC(=S)N(C)C` here?
A: 10 µM (active)

Q: And the Potency [3]?
A: 50.1 µM (active)

Q: And the Potency [4]?
A: 15.8 µM (active)

Q: What about the Potency [5] of the same molecule?
A: 0.251 µM (active)

Q: And the Potency [6]?
A: 0.251 µM (active)

Q: And the Potency [7]?
A: 0.501 µM (active)

Q: And the Potency [8]?
A: 0.199 µM (active)

Q: What about the Potency [9] of the same molecule?
A: 0.316 µM (active)

Q: What about the Potency [10] of the same molecule?
A: 0.398 µM (active)

Q: What about the Potency [11] of the same molecule?
A: 251 nM (active)

Q: And the Potency [12]?
A: 0.199 µM (active)

Q: What about the Potency [13] of the same molecule?
A: 0.199 µM (active)

Q: And the Potency [14]?
A: 0.501 µM (active)

Q: What about the Potency [15] of the same molecule?
A: 0.316 µM (active)

Q: What about the Potency [16] of the same molecule?
A: 0.251 µM (active)

Q: What about the Potency [17] of the same molecule?
A: 0.316 µM (active)

Q: What about the Potency [18] of the same molecule?
A: 0.251 µM (active)

Q: With `CN(C)CCCN1c2ccccc2Sc2ccc(C(F)(F)F)cc21` as the molecule, how does the outcome [1] read?
A: inactive

Q: Which outcome [1] does the source give for `Brc1c(NC2=NCCN2)ccc2nccnc12` here?
A: inactive

Q: For `COc1cc2c(cc1OC)-c1cc(=Nc3c(C)cc(C)cc3C)n(C)c(=O)n1CC2`, which outcome [1] is on record?
A: inactive

Q: Which outcome [1] does the source give for `Cc1[nH]c(=O)c(C#N)cc1-c1ccc2nccn2c1` here?
A: inactive

Q: Which Potency [2] does the source give for `O=C(CCl)c1ccc(Cl)cc1Cl` here?
A: 7.94 µM (active)

Q: And the Potency [19]?
A: 7.94 µM (active)

Q: What about the Potency [3] of the same molecule?
A: 15.8 µM (active)

Q: What about the Potency [4] of the same molecule?
A: 20 µM (active)

Q: And the Potency [20]?
A: 20 µM (active)

Q: And the Potency [5]?
A: 10 µM (active)

Q: And the Potency [6]?
A: 6.31 µM (active)

Q: What about the Potency [7] of the same molecule?
A: 10 µM (active)

Q: What about the Potency [8] of the same molecule?
A: 6.31 µM (active)

Q: What about the Potency [9] of the same molecule?
A: 6.31 µM (active)

Q: And the Potency [10]?
A: 7.94 µM (active)

Q: And the Potency [11]?
A: 5010 nM (active)

Q: What about the Potency [12] of the same molecule?
A: 3.16 µM (active)

Q: What about the Potency [13] of the same molecule?
A: 7.94 µM (active)

Q: And the Potency [14]?
A: 3.98 µM (active)

Q: What about the Potency [15] of the same molecule?
A: 6.31 µM (active)

Q: What about the Potency [16] of the same molecule?
A: 7.94 µM (active)

Q: And the Potency [17]?
A: 7.94 µM (active)

Q: And the Potency [18]?
A: 7.94 µM (active)

Q: What does the source list for `COP(=O)(OC)OC=C(Cl)Cl`?
A: Potency [2]: inactive; Potency [19]: inactive; Potency [3]: inactive; Potency [4]: inactive; Potency [20]: 6.31 µM (active) and inactive; Potency [5]: inactive; Potency [7]: inactive; Potency [8]: inactive; Potency [9]: inactive; Potency [10]: inactive; Potency [11]: inactive; Potency [12]: inactive; Potency [13]: inactive; Potency [14]: inactive; Potency [15]: inactive; Potency [16]: inactive; Potency [17]: inactive; Potency [18]: inactive

Q: For `O=C1NCN(c2ccccc2)C12CCN(CCCC(c1ccc(F)cc1)c1ccc(F)cc1)CC2`, which outcome [1] is on record?
A: inactive

Q: With `COC(=O)C1=C(C)NC(C)=C(C(=O)OC)C1c1ccccc1[N+](=O)[O-]` as the molecule, how does the Potency [2] read?
A: 31.6 µM (active)

Q: What about the Potency [4] of the same molecule?
A: 50.1 µM (active)

Q: And the Potency [20]?
A: 39.8 µM (active)

Q: What about the Potency [5] of the same molecule?
A: 50.1 µM (active)

Q: What about the Potency [6] of the same molecule?
A: 31.6 µM (active)

Q: What about the Potency [12] of the same molecule?
A: 50.1 µM (active)

Q: What about the Potency [13] of the same molecule?
A: 79.4 µM (active)

Q: Which outcome [1] does the source give for `O=C(Nc1ccc([N+](=O)[O-])cc1Cl)c1cc(Cl)ccc1O` here?
A: inactive

Q: For `C[N+](C)(C)CCCCCCCCCC[N+](C)(C)C`, which outcome [1] is on record?
A: inactive

Q: With `C[N+](C)(C)CCOC(=O)CCC(=O)OCC[N+](C)(C)C` as the molecule, how does the outcome [1] read?
A: inactive

Q: Which outcome [1] does the source give for `c1ccc2nc(N3CCNCC3)ccc2c1` here?
A: inactive

Q: For `Oc1cc(O)c2c(c1)O[C@H](c1ccc(O)c(O)c1)[C@H](O)C2`, which outcome [1] is on record?
A: inactive

Q: Which outcome [1] does the source give for `NC(=O)CN1CCCC1=O` here?
A: inactive

Q: With `OC(CN1CCC(Cc2ccc(F)cc2)CC1)c1ccc(Cl)cc1` (configuration not stated) as the molecule, how does the outcome [1] read?
A: inactive

Q: With `COc1ccc(CN(CCN(C)C)c2ccccn2)cc1` as the molecule, how does the outcome [1] read?
A: inactive

Q: Which outcome [1] does the source give for `CCCOc1ccccc1-c1nc2n[nH]nc2c(=O)[nH]1` here?
A: inactive

Q: With `COc1cc(C(=O)OCCCN2CCCN(CCCOC(=O)c3cc(OC)c(OC)c(OC)c3)CC2)cc(OC)c1OC` as the molecule, how does the outcome [1] read?
A: inactive

Q: For `CCCn1cnc2c1c(=O)n(CCCCC(C)=O)c(=O)n2C`, which outcome [1] is on record?
A: inactive

Q: What does the source list for `C[C@@H]1C[C@@H]([C@H](O)CC2CC(=O)NC(=O)C2)C(=O)[C@@H](C)C1`?
A: Potency [2]: inactive; Potency [4]: inactive; Potency [20]: 2 µM (active) and inactive; Potency [10]: 2 µM (active); Potency [11]: 2 µM (active) and 1 µM (active); Potency [12]: 1.58 µM (active); Potency [18]: 2.51 µM (active)

Q: With `Oc1ccc(O)cc1` as the molecule, how does the outcome [1] read?
A: inactive

— PubChem BioAssay (NCATS)
